Calls of active or inactive are those of the source. The calls were made as follows: active = hit-call score of the fitted dose curve at least 0.9, where 1 is the maximum; inactive = score below 0.9.
Key:
Details in all cases: mRNA level, 48 h; actives raise or lower the signal
[1] = read-out: flavin-containing dimethylaniline monooxygenases 3 (FMO3), FMO3 (gene 2328); assay: LTEA_HepaRG_FMO3: Life Technologies and Expression Analysis (LTEA) Assay for flavin-containing dimethylaniline monooxygenases 3 (FMO3) using HepaRG (AID 2283453)
Outline: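 Differentiated HepaRG cells in serum-free induction medium, exposed 48 h in duplicate to 8 half-log concentrations up to 100 uM in 0.5% DMSO. FMO3 mRNA by qRT-PCR, normalized to ACTB, GAPDH, POLR2A; bidirectional fit vs DMSO.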

[2] = read-out: Cytochrome P450 (CYP1A1), CYP1A1 (gene 1543); assay: LTEA_HepaRG_CYP1A1: Life Technologies and Expression Analysis (LTEA) Assay for Cytochrome P450 (CYP1A1) using HepaRG (AID 2283454)
Outline: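 Induction of CYP1A1 mRNA in a human hepatic cell line was measured 48 h after dosing, with 1 mM phenobarbital as induction positive control and 0.5% DMSO vehicle as baseline for bidirectional curve fitting.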

[3] = read-out: CFLAR gene, CFLAR (gene 8837); assay: LTEA_HepaRG_CFLAR: Life Technologies and Expression Analysis (LTEA) Assay for CFLAR gene using HepaRG (AID 2283455)
Outline: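 Differentiated HepaRG cells in serum-free induction medium were exposed 48 h in duplicate to eight half-log concentrations up to 100 uM in 0.5% DMSO; mRNA measured by TaqMan qRT-PCR, normalized to ACTB, GAPDH, POLR2A; bidirectional fitting versus DMSO.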

[4] = read-out: Forkhead box O1 (FOXO1), FOXO1 (gene 2308); assay: LTEA_HepaRG_FOXO1: Life Technologies and Expression Analysis (LTEA) Assay for Forkhead box O1 (FOXO1) using HepaRG (AID 2283456)
Outline: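 Differentiated HepaRG cells, in serum-free induction medium with 0.5% DMSO, exposed 48 h in duplicate to 8-point half-log series from 100 uM. FOXO1 mRNA measured by TaqMan qRT-PCR, normalized to ACTB, GAPDH, POLR2A; bidirectional fit versus DMSO.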

[5] = read-out: growth arrest and DNA damage 45 (GADD45A), GADD45A (gene 1647); assay: LTEA_HepaRG_GADD45A: Life Technologies and Expression Analysis (LTEA) Assay for growth arrest and DNA damage 45 (GADD45A) using HepaRG (AID 2283458)
Outline: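 Cells plated and cultured 48 h, switched to serum-free induction medium, then dosed for 48 h (100 uM top, half-log dilutions, 0.5% DMSO). RNA was isolated and transcript measured by Fluidigm qRT-PCR.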

[6] = read-out: Forkhead box O3 (FOXO3), FOXO3 (gene 2309); assay: LTEA_HepaRG_FOXO3: Life Technologies and Expression Analysis (LTEA) Assay for Forkhead box O3 (FOXO3) using HepaRG (AID 2283459)
Outline: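 Differentiated human HepaRG cells, 48 h post-plating, exposed in duplicate for 48 h in serum-free induction medium; 8-point half-log series from 100 uM in 0.5% DMSO. FOXO3 mRNA by TaqMan qRT-PCR, normalized to ACTB/GAPDH/POLR2A; bidirectional fit versus DMSO.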

[7] = read-out: ABC Transporter (ABCB1), ABCB1 (gene 5243); assay: LTEA_HepaRG_ABCB1: Life Technologies and Expression Analysis (LTEA) Assay for ABC Transporter (ABCB1) using HepaRG (AID 2283460)
Outline: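 HepaRG cells exposed in duplicate for 48 h in serum-free induction medium to eight half-log concentrations up to 100 uM in 0.5% DMSO. ABCB1 mRNA quantified by qRT-PCR, normalised to ACTB, GAPDH and POLR2A; fitted bidirectionally versus DMSO.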

[8] = read-out: growth arrest and DNA damage 45 (GADD45B), GADD45B (gene 4616); assay: LTEA_HepaRG_GADD45B: Life Technologies and Expression Analysis (LTEA) Assay for growth arrest and DNA damage 45 (GADD45B) using HepaRG (AID 2283461)
Outline: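 Values are bidirectional concentration-response fits against 0.5% DMSO controls. Underlying data: qRT-PCR mRNA levels in human HepaRG liver cells treated 48 h in serum-free induction medium, eight concentrations topping at 100 uM.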

[9] = read-out: ABC Transporter (ABCC3), ABCC3 (gene 8714); assay: LTEA_HepaRG_ABCC3: Life Technologies and Expression Analysis (LTEA) Assay for ABC Transporter (ABCC3) using HepaRG (AID 2283462)
Outline: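 Differentiated HepaRG liver cells receive test chemicals at eight concentrations (max 100 uM) for 48 h. Expression of ABCC3 is quantified by qRT-PCR against ACTB, GAPDH and POLR2A, and activity is fitted in both directions against the DMSO control.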

[10] = read-out: ABC Transporter (ABCB11), ABCB11 (gene 8647); assay: LTEA_HepaRG_ABCB11: Life Technologies and Expression Analysis (LTEA) Assay for ABC Transporter (ABCB11) using HepaRG (AID 2283463)
Outline: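 Differentiated human HepaRG cells in serum-free induction medium, dosed in duplicate for 48 h. Eight-point half-log series from 100 uM in 0.5% DMSO; ABCB11 mRNA by qRT-PCR, normalized to ACTB, GAPDH, POLR2A, fitted bidirectionally versus DMSO.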

[11] = read-out: ABC Transporter (ABCC2), ABCC2 (gene 1244); assay: LTEA_HepaRG_ABCC2: Life Technologies and Expression Analysis (LTEA) Assay for ABC Transporter (ABCC2) using HepaRG (AID 2283464)
Outline: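 Gene expression of ABCC2 was determined by qRT-PCR in HepaRG cells exposed 48 h to chemicals (highest 100 uM, half-log dilutions). Activity was fitted in both directions relative to 0.5% DMSO vehicle.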

[12] = read-out: Broad substrate specificity ATP-binding cassette transporter ABCG2 (Homo sapiens) (UniProt Q9UNQ0); assay: LTEA_HepaRG_ABCG2: Life Technologies and Expression Analysis (LTEA) Assay for ABC Transporter (ABCG2) using HepaRG (AID 2283465)
Outline: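 Differentiated HepaRG cells were exposed for 48 h in serum-free induction medium to 8 half-log concentrations, top 100 uM, in 0.5% DMSO. ABCG2 mRNA was measured by qRT-PCR, normalized to ACTB, GAPDH and POLR2A, with bidirectional fitting versus DMSO.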

[13] = read-out: ATP-citrate lyase (ACLY), ACLY (gene 47); assay: LTEA_HepaRG_ACLY: Life Technologies and Expression Analysis (LTEA) Assay for ATP-citrate lyase (ACLY) using HepaRG (AID 2283466)
Outline: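 Differentiated HepaRG cells exposed 48 h in serum-free induction medium to eight half-log concentrations up to 100 uM in 0.5% DMSO, duplicates. Transcript measured by Fluidigm TaqMan qRT-PCR, normalized to ACTB, GAPDH, POLR2A; bidirectional fit versus DMSO.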

[14] = read-out: Peroxisomal acyl-coenzyme A oxidase 1 (ACOX1) gene, ACOX1 (gene 51); assay: LTEA_HepaRG_ACOX1: Life Technologies and Expression Analysis (LTEA) Assay for Peroxisomal acyl-coenzyme A oxidase 1 (ACOX1) gene using HepaRG (AID 2283467)
Outline: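 HepaRG cells, plated 48 h then switched to serum-free induction medium, were exposed in duplicate for 48 h to 8-point half-log concentrations up to 100 uM in 0.5% DMSO. ACOX1 mRNA was measured by qRT-PCR, normalized to ACTB/GAPDH/POLR2A, and fitted bidirectionally versus DMSO.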

[15] = read-out: Alkaline Phosphatase, Placental (ALPP) gene, ALPP (gene 250); assay: LTEA_HepaRG_ALPP: Life Technologies and Expression Analysis (LTEA) Assay for Alkaline Phosphatase, Placental (ALPP) gene using HepaRG (AID 2283468)
Outline: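 Expression of ALPP was quantified by qRT-PCR against three housekeeping genes in human HepaRG cultures treated for 48 h with an eight-point concentration series up to 100 uM. Activity in either direction was fitted relative to 0.5% DMSO.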

[16] = read-out: Bcl-2 (BAD) gene, BAD (gene 572); assay: LTEA_HepaRG_BAD: Life Technologies and Expression Analysis (LTEA) Assay for Bcl-2 (BAD) gene using HepaRG (AID 2283469)
Outline: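 Differentiated HepaRG cells were exposed in duplicate in 0.5% DMSO for 48 h to eight-point half-log concentrations up to 100 uM. BAD mRNA was measured by Fluidigm TaqMan qRT-PCR, normalized to ACTB, GAPDH and POLR2A, and fitted bidirectionally against DMSO.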

[17] = read-out: Bcl-2 (BAX) gene, BAX (gene 581); assay: LTEA_HepaRG_BAX: Life Technologies and Expression Analysis (LTEA) Assay for Bcl-2 (BAX) gene using HepaRG (AID 2283470)
Outline: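 HepaRG (human liver), 48 h exposure, duplicate wells. 8-pt curve, half-log from 100 uM, 0.5% DMSO. BAX transcript by TaqMan qRT-PCR; ACTB/GAPDH/POLR2A normalization; gain or loss vs DMSO baseline.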

[18] = read-out: adenosine kinase (ADK) gene, ADK (gene 132); assay: LTEA_HepaRG_ADK: Life Technologies and Expression Analysis (LTEA) Assay for adenosine kinase (ADK) gene using HepaRG (AID 2283471)
Outline: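 Read-out is ADK transcript level measured by qRT-PCR and normalised to three housekeeping genes. Cells are human HepaRG, dosed for 48 h at up to 100 uM in 0.5% DMSO. Gain or loss of signal is fitted against DMSO controls.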

[19] = read-out: Alpha-fetoprotein (AFP) gene, AFP (gene 174); assay: LTEA_HepaRG_AFP: Life Technologies and Expression Analysis (LTEA) Assay for Alpha-fetoprotein (AFP) gene using HepaRG (AID 2283472)
Outline: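 HepaRG, single lot; 48 h post-plating -> serum-free induction medium; cpd 8-pt, 100 uM top, half-log, 0.5% DMSO, duplicate, 48 h. RNA -> qRT-PCR AFP, norm ACTB/GAPDH/POLR2A. Bidirectional fit vs DMSO.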

Measured: AC50

Sequence of Broad substrate specificity ATP-binding cassette transporter ABCG2 (Homo sapiens) (Q9UNQ0 whole entry, looked up): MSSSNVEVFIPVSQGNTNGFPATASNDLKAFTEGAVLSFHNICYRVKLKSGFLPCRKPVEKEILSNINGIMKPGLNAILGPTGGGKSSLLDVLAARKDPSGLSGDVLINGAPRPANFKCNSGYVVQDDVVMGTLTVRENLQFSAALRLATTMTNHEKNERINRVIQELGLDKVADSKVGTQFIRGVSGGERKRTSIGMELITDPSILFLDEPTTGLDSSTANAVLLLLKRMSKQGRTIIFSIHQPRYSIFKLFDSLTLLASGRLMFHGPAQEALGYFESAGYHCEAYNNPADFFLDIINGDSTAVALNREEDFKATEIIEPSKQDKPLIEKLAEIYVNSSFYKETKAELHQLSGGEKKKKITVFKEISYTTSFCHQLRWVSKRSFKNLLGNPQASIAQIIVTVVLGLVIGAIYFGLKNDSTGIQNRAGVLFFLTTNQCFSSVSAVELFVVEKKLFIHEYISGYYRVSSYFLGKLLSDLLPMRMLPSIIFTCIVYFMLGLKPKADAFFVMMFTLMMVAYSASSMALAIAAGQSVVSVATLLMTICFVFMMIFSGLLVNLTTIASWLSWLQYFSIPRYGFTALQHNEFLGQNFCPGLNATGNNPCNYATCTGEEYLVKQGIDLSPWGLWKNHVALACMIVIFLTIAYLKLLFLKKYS

CCOC(=O)NCCOc1ccc(Oc2ccccc2)cc1
active: [1] 96 µM | [2] 50 µM | [4] 88.5 µM | [5] 79.5 µM | [7] 84.4 µM | [10] 71.2 µM | [12] 78 µM | [15] 50 µM | [19] 83.5 µM
inactive: [3] | [6] | [8] | [9] | [11] | [13] | [14] | [16] | [17] | [18]

CCNc1nc(N)nc(Cl)n1
inactive: [1] | [2] | [3] | [4] | [5] | [6] | [7] | [8] | [9] | [10] | [11] | [12] | [13] | [14] | [15] | [16] | [17] | [18] | [19]

Oc1ccc(C(c2ccc(O)cc2)C(Cl)(Cl)Cl)cc1
inactive: [2] | [3] | [7] | [9] | [15] | [16] | [17] | [19]
active: [1] 94 µM | [4] 93.2 µM | [5] 90.9 µM | [6] 82.9 µM | [8] 93.8 µM | [11] 83.1 µM | [12] 75.4 µM | [13] 78.5 µM | [14] 85.5 µM | [18] 75.9 µM

CCN(CC)C(=O)c1cccc(C)c1
inactive: [1] | [3] | [4] | [5] | [6] | [7] | [8] | [9] | [10] | [12] | [13] | [14] | [15] | [16] | [17] | [18] | [19]
active: [2] 50 µM | [11] 21.5 µM

CCC(C)OC(=O)N1CCCCC1CCO (stereo not drawn)
inactive: [1] | [3] | [4] | [5] | [6] | [7] | [8] | [9] | [10] | [11] | [12] | [13] | [14] | [15] | [16] | [17] | [18] | [19]
active: [2] 64 µM

CCCCOC(=O)C(C)Oc1ccc(Oc2ccc(C(F)(F)F)cn2)cc1 (stereo not drawn)
active: [2] 9.92 µM
inactive: [1] | [3] | [4] | [5] | [6] | [7] | [8] | [9] | [10] | [11] | [12] | [13] | [14] | [15] | [16] | [17] | [18] | [19]
